Compound activity: PubChem, National Center for Advancing Translational Sciences (NCATS)
BRCT inh red: BRCT-phosphoprotein interaction inhibition (red fluorophore); 75,000 tested, 0.03% active; BRCT-phosphopeptide binding, red fluorescence polarization; Potency, µM (top dose mostly 76.9 µM), without a hit: at the top dose activity change, negative = inhibition, most hits filed as inhibitors; note: % is set by controls: 0 for no effect and ±100 for the full control effect
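Fluorescence polarization: 100 nM His-tagged BRCA1 BRCT with 100 nM TAMRA-labelled phospho-BACH1 decapeptide, phosphate buffer pH 7.3 with 150 mM NaCl, DTT, 0.01% Tween 20; 12 min RT. Binding inhibition seen as FP decrease.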
ERK AVP inh: vasopressin-driven ERK pathway inhibition | HEK293-V1b, vasopressin-stimulated pERK AlphaScreen | Potency, µM (highest dose often 57.5 µM), for inactives: at the top dose activity, negative = inhibition, usual class: inhibitors | 72,000 tested, 0.99% active; note: potency is the fitted concentration of half-maximal effect; % is set by controls: 0 for no effect and ±100 for the full control effect; nearly all actives have a fitted effect of over 55% in size
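Phosphorylated ERK1/2 detected via AlphaScreen bead proximity in lysates of V1b-expressing HEK293 cells given 25 nM vasopressin for 5 min after 30 min compound exposure (37 °C). AC50 from Hill equation; basal DMSO 0%, vasopressin 100%.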
BRCT PPI green: BRCA1 BRCT-phosphoprotein interaction inhibition; 75,000 tested, 0.05% active; P38398; BRCA1 BRCT-phosphopeptide binding, green fluorescence polarization; Potency, µM (titrated, usually from 76.9 µM), for inactives: top-dose activity change, negative = inhibition, hits mostly inhibitors; AID 875;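 note: potency is the fitted concentration of half-maximal effect; plate controls were peptide without protein for full effect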
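Fluorescence polarization: His-tagged BRCT (~35 kDa BRCA1 C-terminus, 250 nM) bound to 100 nM fluorescein-labeled phosphorylated 10-aa BACH1 peptide, pH 7.3 phosphate buffer with DTT and Tween 20. Compounds incubated 12 min at room temperature; inhibition read as lowered polarization.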
TsaE inh: displaces an ADP probe from E. coli YjeE (TsaE); P0AF67; 71,000 tested, 0.05% active; AID 605; purified YjeE enzyme, qHTS inhibition assay; Potency, µM
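Fluorescence polarization of a BODIPY Texas Red–ADP probe (2 uM) bound to purified YjeE (10 uM) was read after 15 min room-temperature incubation with compounds. Loss of polarization marks inhibitors; ADP serves as titrated control.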
Pol III holo inh: blocks replication by bacterial DNA polymerase III holoenzyme; reconstituted DNA polymerase III holoenzyme replication, biochemical; Potency, µM (highest dose often 57.1 µM), without a hit: top-dose activity change, negative = inhibition; 71,000 tested, 0.25% active; AID 603; note: potency is the fitted concentration of half-maximal effect; % is set by controls: 0 for no effect and ±100 for the full control effect
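Reconstituted *E. coli* holoenzyme (0.35 nM Pol III, 1 nM beta, 154 nM SSB, 2 nM primase) was preincubated with compound for 15 min at RT. Synthesis on 1.4 nM ssM13Gori ran 35 min, then was stopped with PicoGreen/EDTA and read as dsDNA fluorescence.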
Numbers without * were called inactive; i = inactive; ? = inconclusive; · = no result given; ! = not active in a repeat; [ ] = remark or other dose. An excerpt weighted towards active compounds, which were near 1.2% of everything screened. Calls come from the whole dose curve; as a rule, active = well fitted curve in the direction sought with a large enough effect; inconclusive = small, poorly fitted or top-dose-only effect, or another doubt; inactive = no such curve, though single readings can be large; an effect the other way counts as inactive or inconclusive.

SMILES | BRCT inh red | ERK AVP inh | BRCT PPI green | TsaE inh | Pol III holo inh
COC(=O)c1cccc(Nc2nc3ccccc3nc2C)c1 | -1% | 25µM* | -1% | i | 4%
CCOC(=O)c1[nH]c(C)c(C(=O)c2cc(F)ccc2F)c1C | -3% | 20µM* | 4% | i | -1%
O=Nc1c(-c2c(O)[nH]c3cc(Br)ccc23)[nH]c2ccccc12 | -3% | 10µM* | -3% | · | ·
CCOc1ccccc1C(=O)Nc1cc(OC)ccc1OC | 0% | · | -3% | · | ·
CC(=O)OCCNc1cc(N2CCN(C)CC2)c2noc3c2c1C(=O)c1ccccc1-3 | -3% | 16µM* | 112% | i | 5%
Cc1ccccc1-c1ccc2ncnc(NCCN3CCOCC3)c2c1 | 0% | 25µM* | -1% | i | -3%
C[C@@]12C(=O)OC(=O)[C@@]1(C)[C@H]1CC[C@@H]2O1 | -1% | 7.9µM* | -2% | i | -3%
CCCCCCSC1=C(C#N)C(c2ccc(O)cc2)CC(=O)N1 (configuration not stated) | -3% | 16µM* | 0% | i | 2%
CC(C)Cn1c(N)c(C(=O)CSc2ccc3c(c2)OCCO3)c(=O)n(C)c1=O | 2% | 2µM* | -2% | i | -6%
Nc1ncnc2oc(-c3ccco3)c(-c3ccco3)c12 | ? | ? | -27% | 100µM* | 10µM*
C#CCCCO/N=C1/[C@H]2O[C@@H]2[C@@H](O)[C@H]2[C@H]1CCn1c(=O)n(C)c(=O)n12 | -1%[15.4 µM] | -10%[11.5 µM] | -1%[15.4 µM] | · | ·
N#CC1=C(N)Oc2n[nH]c(-c3ccncc3)c2C1c1ccsc1 (configuration not stated) | -2% | 10µM* | -3% | i | -13%
CC(O)CCCCCCC/C=C/C=C/C(N)=O (configuration not stated) | 0%[15.4 µM] | 8%[11.5 µM] | 0%[15.4 µM] | · | ·
CCCCCCc1c(O)c2ccccc2[nH]c1=O | 0% | 0% | -1% | i | -6%
O=C(NCc1cccnc1)c1ccc(COc2ccccc2Br)o1 | 0% | -16% | 2% | i | -1%
COc1ccccc1CNc1cc(-c2ccccc2OC)ncn1 | 2% | 7.9µM* | -5% | i | -10%
COc1ccc(CNc2cc(-c3ccccc3C)ncn2)c(OC)c1 | -1% | 13µM* | 0% | i | 4%
O=C(c1cnccn1)N1CCC2(CCCN(C(c3ccccc3)c3ccccc3)C2)CC1 | -1% | 40µM* | 0% | i | 2%
Cc1cc2c(nc1C)CCCN2CC(O)CN1CCCc2nc(C)c(C)cc21 | 1%[15.4 µM] | 25%[11.5 µM] | -1%[15.4 µM] | · | ·
Cc1nn(C)cc1CNC(=O)c1cnn2c(C(F)F)cc(C3CC3)nc12 | -2% | 7.9µM* | 4% | i | -6%
FC(F)(F)c1ccccc1-c1cncnc1-n1ccnc1 | 1% | 5% | 1% | i | -8%
O=C(CCc1nc(-c2cccs2)no1)Nc1cnc2ccccc2c1 | 1% | 28% | -1% | i | -26%
CCN1C(C)=C(C(=O)OC)C(c2ccccc2)N2C(=O)[C@@]3(C(=O)OC)O[C@@]12C1C(=O)N(C)C(=O)C13 (some centres not stated) | 2%[15.4 µM] | -2%[11.5 µM] | -1%[15.4 µM] | · | ·
O=C(Nc1ccc(F)c(F)c1)c1ccc(F)c(S(=O)(=O)N2CCOCC2)c1 | 0% | -3% | -2% | i | 6%
Cc1[nH]nc2c1-c1nc3ccccc3nc1C(C)(C)C2 | -2% | 13µM* | 1% | i | 0%
SMILES | BRCT inh red | ERK AVP inh | BRCT PPI green | TsaE inh | Pol III holo inh
Cc1n[nH]c(C)c1-c1nc2ccccc2[nH]1 | -2% | 4% | 0% | i | 2%
O=C1CCCC=C1[C@H](CCc1ccccc1)OC(=O)c1ccc(Br)cc1 | 0%[15.4 µM] | -8%[11.5 µM] | -1%[15.4 µM] | · | ·
Cn1c(=O)c2c(nc(NCc3ccco3)n2C/C=C/c2ccccc2)n(C)c1=O | 1% | 32µM* | -5% | i | 0%
COc1ccccc1-c1cc(C(=O)N2CCN(c3ccccc3OC)CC2)no1 | 2% | 0% | -1% | i | -6%
COc1cc2ncnc(Nc3cccc(Br)c3)c2cc1OC | 0% | -12% | 1% | i | 3%
CCOC(=O)N1CCC(NC(=O)Cn2ncc3ccccc32)CC1 | -5% | 0% | -2% | i | -3%
CCN1C(=O)CC(N2CCN(c3ccc(C(=O)c4ccccc4)cc3)CC2)C1=O (configuration not stated) | 0% | 16µM* | -3% | i | -2%
ON=Cc1cccn1-c1ccccc1 | -1% | -10% | 0% | i | -4%
CC(C)(C)CNCCO | 1%[15.4 µM] | -2%[11.5 µM] | -3%[15.4 µM] | i | -10%[11.4 µM]
CCOc1ccc(C(=O)Nc2ccc3c(c2)OCCO3)cc1OC | -2% | -10% | -2% | i | -9%
S=C=Nc1cccc(NC(=S)NCCCCNC(=S)Nc2cccc(N=C=S)c2)c1 | 0% | -13% | -6% | · | ·
c1ccc(CCN2CCN(c3ncnc4c3cnn4-c3ccccc3)CC2)cc1 | -2% | 16µM* | -6% | i | 4%
CCOc1cc(C(=O)Nc2ccc3c(c2)OCO3)ccc1OC(F)F | -2% | 20µM* | -7% | i | -10%
COc1ccc2nc3cc(Cl)ccc3c(Nc3ccc(O)c(CN4CCN(C)CC4)c3)c2c1 | 1%[15.4 µM] | -11%[11.5 µM] | -2%[15.4 µM] | i | 5µM*
Cc1cnc(CNc2ccnc(-c3cccc(NS(C)(=O)=O)c3)n2)cn1 | -2% | -5% | 0% | i | -7%
CC(C)(CN)SCc1ccccc1 | -1%[15.4 µM] | 1%[11.5 µM] | -1%[15.4 µM] | i | -4%[11.4 µM]
CC1(C)CC(NC(=O)c2coc(=O)c(Br)c2)CC(C)(C)N1 | 0% | 20µM* | -5% | i | 0%
O=C(Nc1cccnc1)c1ccc(Cl)c(S(=O)(=O)N2CCCCCC2)c1 | 0% | 20µM* | -1% | i | -1%
COc1ncc2nc(-c3ccc(Cl)cc3)c(=O)n(Cc3cccs3)c2n1 | 0% | 7% | -2% | i | -7%
COc1ccccc1-c1nc(Nc2ccncc2)c2ccccc2n1 | -2% | ? | -7% | i | -10%
CNCC[C@H](Oc1ccccc1C)c1ccccc1 | -4% | 7% | -2% | i | -7%
O=C(CS(=O)(=O)c1ccccc1)Nc1nc(-c2ccccc2)cs1 | -3% | 40µM* | 9% | i | -5%
CC1=CC(=O)CC(C)(C)[C@]1(O)/C=C\C(C)=C\C(=O)O | 0%[15.4 µM] | 7%[11.5 µM] | 1%[15.4 µM] | i | -3%[11.4 µM]
C[N+]1(NCC[N@@+]2(C)CCc3ccccc3C2)CCCCC1 | -2%[15.4 µM] | 5%[11.5 µM] | -1%[15.4 µM] | i | -3%[11.4 µM]
CCOC(=O)N1CCN(C(=O)c2cnn3ccccc23)CC1 | 1% | -4% | 0% | 32µM* | -1%
CNC(=O)[C@H]1O[C@H](n2cnc3c(NCc4cccc(I)c4)nc(Cl)nc32)[C@@H](O)[C@@H]1O | 0% | 16µM* | 2% | i | 0%
C[C@@H]1C[C@@]2(C)Oc3ccccc3[C@H]3OC[C@]1(COC(=O)Nc1ccccc1)[C@@H](C)[C@@H]32 | · | · | · | i | -6%
CC(=O)NC(CCC(=O)O)C(=O)O (configuration not stated) | 2% | 51% | -2%[3.08 µM] | · | ·
